{"source": "PubChem BioAssay (Tox21)", "note": "Where “and” joins values, the source holds several entries; their conditions need not be identical. Identical values can stand only once. Results filed as inconclusive are left out. Where a call stands in place of a potency, no number is given. Where a structure was tested more than once in an assay, its records may differ in their call. Calls of active or inactive are those of the source. Calls follow the shape of the dose curve; as a rule, active = well fitted cell-killing curve with a large enough effect in the repeat runs; inconclusive = weak or mixed curves, or effect the other way; inactive = no such curve, though single readings can be large or run the other way. Potency is read from the fitted curve at half-maximal effect.", "data": [{"assay": "qHTS assay to identify small molecule agonists of the RXR signaling pathway - cell viability counter screen (AID 1159529); also: nearly all actives have a fitted effect of over 50% in size", "conditions": "RXR-alpha-bla HEK293T viability, CellTiter-Glo, 16 h; series mostly up to 76.8 µM; activity change, negative = cytotoxicity: at the top concentration", "text": "National Center for Advancing Translational Sciences [NCATS]\nNIH Chemical Genomics Center [NCGC]\nU.S. Environmental Protection Agency [EPA]\nNational Institutes of Environmental Health Sciences [NIEHS]\nNational Toxicology Program [NTP]\nU.S. Food and Drug Administration [FDA]\nThe Retinoid X receptor (RXR), a nuclear hormone receptor expressed in liver, spleen, placenta, epidermis, central nervous system. These receptors are able to form homo and heterodimers with other nuclear receptors and due to this heterodimerizing ability, RXR functions as master regulators producing diverse physiological effects. Three subtypes of RXR exist; alpha, beta and gamma. Retinoid X receptor alpha (RXR-alpha) has potential roles in metabolic signaling pathways, skin alopecia, dermal cysts, cardiac development, insulin sensitization etc. Therefore screening environmental chemicals on RXR-alpha signaling can be used for the studies focused on such therapeutic applications. For quantification of RXR-alpha ligands signaling, GeneBLAzer RXR alpha-UAS-bla HEK 293T (Life Technologies, Carlsbad, CA) cells containing a beta-lactamase reporter-gene under control of Retinoid X receptor-alpha response element were used to screen Tox21 10K library. The cytotoxicity of the Tox21 compound library against the RXR-alpha HEK 293T cell line was tested in parallel by measuring cell viability using CellTiter-Glo assay (Promega Corporation, Madison, WI) in the same wells.\nTox21 Assay Protocol Summary:\nRXR-alpha HEK 293T cells were dispensed at 2,000 cells/6 uL of assay medium containing 2% charcoal-stripped FBS using a Multidrop Combi (ThermoFisher Scientific, Waltham, MA) dispenser. The assay was performed in black wall/clear-bottom 1536-well plates (Greiner Bio-One North America Inc. Monroe, NC). Tetraoctyl ammonium bromide was used as a positive control in the cytotoxicity screen. After the assay plates were incubated at 37 C and 5% CO2 for 5 hr, 23 nL of compounds dissolved in DMSO, positive control or DMSO only were transferred to the assay plate by a Pintool station (Kalypsys, San Diego, CA). The assay plates were incubated at 37 C and 5% CO2 for 16 hr. One uL of LiveBLAzer B/G FRET substrate (Life Technologies) was added using a Flying Reagent Dispenser (FRD) (Aurora Discovery, San Diego, CA) and the plates were incubated at room temperature for 2 hr. Fluorescence intensity (405 nm excitation, 460/530 nm emission) was measured using an Envision plate reader (PerkinElmer, Shelton, CT). For cytotoxicity, 4 uL/well of CellTiter-Glo reagent was added into the assay plates using an FRD. After 30 min incubation at room temperature, the luminescence intensity was measured using a ViewLux plate reader (PerkinElmer).", "values": [{"compound": "CNC[C@H](O)c1ccc(O)c(O)c1", "Potency": "inactive"}, {"compound": "CCc1cccc2c3c([nH]c12)C(CC)(CC(=O)O)OCC3", "note": "(stereo not given)", "Potency": "inactive"}, {"compound": "C=C[C@H]1CN2CC[C@H]1C[C@H]2[C@H](O)c1ccnc2ccc(OC)cc12", "activity change, negative = cytotoxicity": "-18.8% (inactive)"}, {"compound": "CCOC(=O)C(C)Oc1ccc(Oc2cnc3cc(Cl)ccc3n2)cc1", "note": "(stereo not given)", "Potency": "inactive"}, {"compound": "Cc1ccc2c(c1)C(=O)OC2=O", "Potency": "inactive"}, {"compound": "CCCCCCC(C)O", "note": "(stereo not given)", "Potency": "inactive"}, {"compound": "Nc1cc([N+](=O)[O-])ccc1C(=O)O", "Potency": "inactive"}, {"compound": "CC(=O)Nc1ccc2c(c1)Cc1cc(NC(C)=O)ccc1-2", "Potency": "inactive"}, {"compound": "CC1(C)C(C=C(Cl)Cl)C1C(=O)OCc1cccc(Oc2ccccc2)c1", "note": "(stereo not given)", "Potency": "inactive"}, {"compound": "CCCCCC=O", "Potency": "inactive"}, {"compound": "FC(F)(F)C(Cl)Br", "note": "(stereo not given)", "Potency": "inactive"}, {"compound": "C=CCNCC=C", "Potency": "inactive"}, {"compound": "C=CC(=O)OCCCC", "Potency": "inactive"}, {"compound": "C[C@]12C=CC(=O)C=C1CC[C@H]1[C@@H]3C[C@@H](O)[C@](O)(C(=O)CO)[C@@]3(C)C[C@H](O)[C@@]12F", "Potency": "inactive"}, {"compound": "O=C(O)c1cc(=O)[nH]c(=O)[nH]1", "Potency": "inactive"}, {"compound": "C=C[C@H]1CN2CC[C@H]1C[C@@H]2[C@@H](O)c1ccnc2ccc(OC)cc12", "Potency": "inactive"}, {"compound": "O=C(CCCN1CCC(O)(c2ccc(Cl)cc2)CC1)c1ccc(F)cc1", "Potency": "27.5 µM (active) and inactive"}, {"compound": "Cc1ccc(C(C)(C)C)c(O)c1", "Potency": "47.4 µM (active) and inactive"}, {"compound": "C[N+](C)(C)CCO", "Potency": "inactive"}, {"compound": "c1ccc2c(c1)ccc1cc3c(ccc4ccccc43)cc12", "Potency": "inactive"}, {"compound": "CC(=O)O[C@]1(C(C)=O)CC[C@H]2[C@@H]3C=C(Cl)C4=CC(=O)CC[C@]4(C)[C@H]3CC[C@@]21C", "Potency": "inactive"}, {"compound": "CC(=O)[C@@]1(O)CC[C@H]2[C@@H]3C[C@H](C)C4=CC(=O)C=C[C@]4(C)[C@@]3(F)[C@@H](O)C[C@@]21C", "Potency": "inactive"}, {"compound": "C[C@]12CC[C@@H]3c4ccc(O)cc4CC[C@H]3[C@@H]1CC[C@H]2O", "Potency": "inactive"}, {"compound": "C=CCCCCCCCCCC", "Potency": "inactive"}, {"compound": "C1CN(SSN2CCOCC2)CCO1", "Potency": "54.4 µM (active)"}, {"compound": "C=CCOC(=O)C(=C)C", "Potency": "inactive"}, {"compound": "Nc1ccc(N)c(Cl)c1", "Potency": "24.5 µM (active) and 49 µM (active)"}, {"compound": "C=CC(C)(O)CCC=C(C)C", "note": "(stereo not given)", "Potency": "inactive"}, {"compound": "[Na+]", "Potency": "inactive"}, {"compound": "COC(=O)C(C)Oc1ccc(Oc2ncc(C(F)(F)F)cc2Cl)cc1", "note": "(stereo not given)", "Potency": "inactive"}, {"compound": "CCCCCCCC/C=C\\CCCCCCCC(=O)O", "Potency": "inactive"}, {"compound": "OC[C@@H](O)[C@@H](O[C@@H]1O[C@H](CO)[C@H](O)[C@H](O)[C@H]1O)[C@H](O)[C@@H](O)CO", "Potency": "inactive"}, {"compound": "Nc1ccc2c(O)cc(S(=O)(=O)O)cc2c1", "activity change, negative = cytotoxicity": "-8.89% (inactive)"}, {"compound": "CC(C)(C)c1cccc(C(C)(C)C)c1O", "Potency": "inactive"}, {"compound": "CC(C)(Oc1ccc(Cl)cc1)C(=O)O", "Potency": "inactive"}, {"compound": "CN(C)/N=N/c1nc[nH]c1C(N)=O", "Potency": "inactive"}, {"compound": "ClC/C=C/CCl", "Potency": "inactive"}, {"compound": "NCCN", "Potency": "inactive"}, {"compound": "O=S1(=O)CCCO1", "Potency": "inactive"}, {"compound": "Oc1c(Cl)ccc(Cl)c1Cl", "activity change, negative = cytotoxicity": "-19% (inactive)"}]}]}
